The sample as a whole holds a higher share of hits than the screen did.
Tg IFNy HTS: T. gondii growth inhibition with IFN-gamma, primary screen, cell-based | activity change, negative = inhibition, % (no concentration beside the values) | 3.8% of 69,000 active | Toxoplasma gondii growth in IFN-gamma-treated host cells; hits give low values; in the data active means activity change below about -70%, passing the limit was not always enough;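 further: host cells are HeLa cells infected with Toxoplasma gondii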
* hit, by the source's call; ! = not active in a repeat.

Results for O=C(NCC(c1cccnc1)c1c[nH]c2ccccc12)Nc1ccc(Br)cc1F (centres undefined) ?
Tg IFNy HTS: -116.2*

What do the screens show for `NC(=O)C1(N2CCCCC2)CCN(c2ncc(NC(=O)c3ccccc3)cc2C(=O)O)CC1`?
Tg IFNy HTS: 2.8

What do the screens show for `O=C(CCN1CCCCO1)Nc1cccc(NC(=O)Cc2ccccc2)c1`?
Tg IFNy HTS: -5.2

How did COc1ccc2c3c(n(C)c2c1)[C@H](CO)N(C(=O)Nc1ccc(F)cc1)CC31CCN(Cc2ccccn2)CC1 do in these assays?
Tg IFNy HTS: -17.6

How did C=CCN1Cc2ccccc2C2(CCN(C(=O)c3ccno3)CC2)C1 do in these assays?
Tg IFNy HTS: -5.2

Results for CN(C)c1ccc(NC(=O)Cn2c(=O)cc(-c3nc(C4CC4)no3)c3ccccc32)cc1 ?
Tg IFNy HTS: 29.8

Results for CC(C)CN1C(=O)CCc2cc(NS(=O)(=O)c3ccc(F)c(F)c3)ccc21 ?
Tg IFNy HTS: -63.8

What do the screens show for `CC(C)CC(=O)Nc1ccc(S(=O)(=O)N2CCC3(CC2)Nc2ccccc2-n2cccc23)cc1`?
Tg IFNy HTS: 1.5

How did Cn1c(=O)c2c(nc(CN3CCc4ccccc4C3)n2Cc2ccccc2F)n(C)c1=O do in these assays?
Tg IFNy HTS: -79.2*

What do the screens show for `Cc1nc(OCC(=O)Nc2ccc(Br)cc2)c2ccccc2n1`?
Tg IFNy HTS: -7.2

Results for O=C(NCCc1ccccn1)C1(Oc2ccc(Cl)cc2)CCNCC1 ?
Tg IFNy HTS: 4.9

Results for Cc1cc(C)n(CCCC(=O)N2CC3(CCNCC3)CC2C(=O)O)n1 (centres undefined) ?
Tg IFNy HTS: -7.9

What do the screens show for `CC(=O)OC[C@H]1O[C@@H](Sc2cccc3cccnc23)[C@H](OC(C)=O)[C@@H](OC(C)=O)[C@H]1OC(C)=O`?
Tg IFNy HTS: 3.5

Results for CC1Cc2cc(CN(C)C(=O)CCS(=O)(=O)c3cccc4cccnc34)ccc2O1 (centres undefined) ?
Tg IFNy HTS: -26.1

How did Cc1oc(-c2ccccc2)nc1Cn1nnc(-c2nc(-c3ccc(Br)cc3)no2)c1C do in these assays?
Tg IFNy HTS: -38.3

Results for COCCn1c(-c2ccc(OC)cc2)cnc1SCC(=O)Nc1ccc(C)c(Cl)c1 ?
Tg IFNy HTS: -90.1*

How did CSc1cccc(NC(=O)c2nc(Nc3cccc(C)c3)c3ccccc3n2)c1 do in these assays?
Tg IFNy HTS: -82.2*

What do the screens show for `O=S(=O)(Nc1ccccc1N1CCOCC1)c1cc(Cl)sc1Cl`?
Tg IFNy HTS: -84.6*

How did COc1cccc(-n2cc(CN(C)CC3CCCC3)cn2)c1 do in these assays?
Tg IFNy HTS: 4.1

What do the screens show for `COc1ccc(S(=O)(=O)Nc2ccc3c(c2)C(=O)N([C@@H](C)CO)C[C@H](C)[C@H](CN(C)S(=O)(=O)c2ccc(Cl)cc2)OCCCC[C@@H](C)O3)cc1`?
Tg IFNy HTS: -112.3*

How did Cc1ccc(Nc2ccc(C(=O)N3CCCCC3)cn2)cc1 do in these assays?
Tg IFNy HTS: 311.8

Results for O=C(c1cnc2ccccn2c1=O)N1CCCC(Cn2cc(C3CC3)nn2)C1 (centres undefined) ?
Tg IFNy HTS: 0.1

How did Cc1noc(C)c1S(=O)(=O)Nc1ccc(Oc2c(Cl)cccc2Cl)nc1 do in these assays?
Tg IFNy HTS: -0.6

What do the screens show for `Cc1ccc(-c2ncc(CN3CCC(O)(c4ccc(C)cc4)C3)cn2)cc1` (centres undefined)?
Tg IFNy HTS: 15.6

Results for Cc1ccc(C(=O)N2CCO[C@H]3[C@@H](OCC4CC4)CC[C@H]32)cn1 ?
Tg IFNy HTS: -55.5

Results for O=C(CN1C(=O)CCc2cc(Br)ccc21)Nc1cccc2c1CCCC2 ?
Tg IFNy HTS: 164.0

Results for CCCCN(C)C(=O)c1cc(-c2cn(-c3nccs3)c(C)n2)n2ccccc12 ?
Tg IFNy HTS: 19.3

How did O=C(CSc1ccccn1)c1ccc(OCc2ccc(F)cc2)cc1 do in these assays?
Tg IFNy HTS: -22.6

What do the screens show for `Cc1ccc(F)cc1-n1c(Cc2ccc(O)cc2)n[nH]c1=O`?
Tg IFNy HTS: 7.2

Results for CCN(C(=O)c1cccc(NC(=O)c2cc(C)nc(C)n2)c1)c1ccccc1 ?
Tg IFNy HTS: -7.4

How did Cc1nc(-c2ccc(Cl)cc2)sc1CCNS(=O)(=O)c1ccccc1F do in these assays?
Tg IFNy HTS: -71.9*

How did CC(=O)OC12CC3CC(C1)CC(C(=O)NCC1CCCN(C)C1)(C3)C2 (centres undefined) do in these assays?
Tg IFNy HTS: -49.9

What do the screens show for `CC(C)Cc1nc(C(C)NS(C)(=O)=O)n(-c2ccc3c(c2)OCCO3)n1` (centres undefined)?
Tg IFNy HTS: -21.6

Results for CS(=O)(=O)c1ccc(C(O)[C@H](CF)NC(=O)C(Cl)Cl)cc1 (some centres undefined) ?
Tg IFNy HTS: -77.6*!

How did COc1ccc(NC(=O)c2cn3ccc(C)cc3n2)cc1 do in these assays?
Tg IFNy HTS: -69.3

Results for COCCCN1C(=O)CC(CC(=O)N2CCCCC2c2nccn2C)(c2ccccc2Cl)C1=O (centres undefined) ?
Tg IFNy HTS: -0.1

What do the screens show for `Cc1ccc(-c2ccnc(-c3ccc(F)c(CO)c3)n2)c(C)n1`?
Tg IFNy HTS: 13.4

How did CC(C)c1nccc(C(=O)N[C@H]2C[C@H]3C(=O)N(C)CC(=O)N3C2)n1 do in these assays?
Tg IFNy HTS: 16.2

Results for CC1Cc2ccccc2N1S(=O)(=O)c1cc2c3c(c1)CCC(=O)N3CCC2 (centres undefined) ?
Tg IFNy HTS: 4.4

How did CO[C@H]1CN(C)C(=O)c2cc(NS(=O)(=O)c3cccc(Cl)c3)ccc2OC[C@H](C)NC[C@H]1C do in these assays?
Tg IFNy HTS: -86.4*

Results for O=C(c1cccc2cccnc12)N1CCC2(CC(=O)N(c3ccccc3)C2)C1 (centres undefined) ?
Tg IFNy HTS: 55.0

Results for COc1ccccc1-c1cc(C(=O)NCCn2nc(C)nc2C)no1 ?
Tg IFNy HTS: -9.3

How did CNC(=O)c1cc(=O)n(CC(=O)Nc2ccc(Cl)cc2)c2ccccc12 do in these assays?
Tg IFNy HTS: 0.7

How did O=C(c1nc2ccccn2c1CNC(c1ccccc1)c1ccccc1)N1CCCC1 do in these assays?
Tg IFNy HTS: 9.7

Results for CCn1cc(CN2CCCC2c2cc(C(C)C)on2)c2ccccc21 (centres undefined) ?
Tg IFNy HTS: 2.7

What do the screens show for `COc1cccc(CNC(=O)C2=C(C)C(=O)OC23CCN(S(C)(=O)=O)CC3)c1`?
Tg IFNy HTS: 24.1

Results for Cn1nc(-c2ccc(-c3ccnc(SCc4ccccc4)n3)s2)cc1C(F)(F)F ?
Tg IFNy HTS: -97.3*

What do the screens show for `O=C(c1ccccc1Br)N1CCc2c([nH]c3ccccc23)C1c1ccc(F)cc1` (centres undefined)?
Tg IFNy HTS: 46.8

Results for COc1nc(OC)nc(-c2c[nH]c3ccc(C)cc23)n1 ?
Tg IFNy HTS: -87.0*

What do the screens show for `Cc1ccc(NC(=O)Cn2ncc3c(N4CCN(c5ccccn5)CC4)ncnc32)cc1C`?
Tg IFNy HTS: -54.6

How did COc1cc2c(cc1OC)CN(Cc1c(C(C)C)[nH]c3ncccc13)CC2 do in these assays?
Tg IFNy HTS: -38.0

Results for Cc1ccc2oc(-c3nccn3CCSc3nncn3C)c(C)c2c1 ?
Tg IFNy HTS: 12.1

Results for COC(=O)c1c(NCCN2CCCc3ccccc32)c2cc(F)ccc2[nH]c1=O ?
Tg IFNy HTS: 17.6

How did Nc1ncnc2c1ncn2C1CCCO1 (centres undefined) do in these assays?
Tg IFNy HTS: 15.9

How did N#Cc1c(NC(=O)C2CC(c3cccc(Br)c3)=NO2)sc2c1CCC2 (centres undefined) do in these assays?
Tg IFNy HTS: -20.2

What do the screens show for `Cn1ccnc1CN1CCC2(CC1)CN(CC#N)c1ccccc12`?
Tg IFNy HTS: -3.2
